Screen size: about 400,000 compounds; about 2,100 (0.53%) were called active. Another 14% or so got no clear call; they are omitted. The rule behind the calls is not given here. What follows is part of a selection rich in actives, with near analogues and random picks from the rest.

Here are results for 97 compounds from ChEMBL document CHEMBL1201862, “PubChem BioAssay data set” (2004).

The target of the assay is Ataxin-2 (Homo sapiens) (UniProt Q99700). The experiment in a line: qHTS for Inhibitors of ATXN expression. It is filed as functional.
Ataxin-2 (Homo sapiens), sequence (Q99700 whole entry): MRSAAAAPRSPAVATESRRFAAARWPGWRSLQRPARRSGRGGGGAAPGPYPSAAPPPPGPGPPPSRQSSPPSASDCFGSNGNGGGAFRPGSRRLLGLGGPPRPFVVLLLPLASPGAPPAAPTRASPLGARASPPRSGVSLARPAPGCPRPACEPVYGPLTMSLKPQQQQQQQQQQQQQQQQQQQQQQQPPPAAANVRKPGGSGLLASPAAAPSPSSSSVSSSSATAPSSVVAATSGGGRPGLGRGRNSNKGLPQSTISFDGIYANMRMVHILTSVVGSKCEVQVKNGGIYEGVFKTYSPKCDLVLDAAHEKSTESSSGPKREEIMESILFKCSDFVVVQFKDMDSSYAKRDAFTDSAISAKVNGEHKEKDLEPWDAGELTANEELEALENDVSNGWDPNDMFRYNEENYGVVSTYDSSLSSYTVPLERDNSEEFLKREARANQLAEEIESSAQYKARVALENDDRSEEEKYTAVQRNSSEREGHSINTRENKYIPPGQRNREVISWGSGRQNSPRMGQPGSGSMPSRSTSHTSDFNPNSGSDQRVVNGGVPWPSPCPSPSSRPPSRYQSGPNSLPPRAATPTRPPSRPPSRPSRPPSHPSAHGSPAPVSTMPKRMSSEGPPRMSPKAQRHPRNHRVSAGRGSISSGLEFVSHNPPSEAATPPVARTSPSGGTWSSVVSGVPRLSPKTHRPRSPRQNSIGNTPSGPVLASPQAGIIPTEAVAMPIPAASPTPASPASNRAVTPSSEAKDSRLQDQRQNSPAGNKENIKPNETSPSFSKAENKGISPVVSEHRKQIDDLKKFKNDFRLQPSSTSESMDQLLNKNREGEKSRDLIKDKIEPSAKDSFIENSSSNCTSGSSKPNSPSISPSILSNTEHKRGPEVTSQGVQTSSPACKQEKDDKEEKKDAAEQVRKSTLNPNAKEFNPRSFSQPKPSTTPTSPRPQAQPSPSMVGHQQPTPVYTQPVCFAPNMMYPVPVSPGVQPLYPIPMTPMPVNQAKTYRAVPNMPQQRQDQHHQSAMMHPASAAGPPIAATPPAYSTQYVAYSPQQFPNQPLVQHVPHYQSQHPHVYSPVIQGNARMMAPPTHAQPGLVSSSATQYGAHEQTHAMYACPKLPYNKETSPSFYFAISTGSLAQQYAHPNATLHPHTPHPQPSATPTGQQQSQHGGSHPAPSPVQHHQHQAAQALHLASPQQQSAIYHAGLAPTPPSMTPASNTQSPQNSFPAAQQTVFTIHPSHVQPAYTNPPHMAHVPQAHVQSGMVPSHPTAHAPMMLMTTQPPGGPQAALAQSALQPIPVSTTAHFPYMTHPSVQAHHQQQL
Consider `COc1cc(OC)c(OC)cc1CNCC1COc2ccccc2O1` (configuration not stated), for which the Potency result was “inactive”. `CNC(=O)/C(C#N)=C/c1c(N2CCN(c3ccc(OC)cc3)CC2)nc2c(C)cccn2c1=O`: the Potency result is “inactive”.

In the case of `COCCNc1nc(NCc2ccc(C(C)C)cc2)c2sccc2n1`, the Potency was 35.5 µM (active). Take `CCNc1nc(SCC(N)=O)nc2sc3c(c12)CCN(C)C3`: the Potency entry was “inactive”.

`CCOC(=O)c1cc2c(=O)n3ccccc3nc2n(CC(C)C)/c1=N\C(=O)COc1ccc(Cl)cc1`: the Potency entry was “inactive”. In the case of `O=C1OC(C(=O)Nc2ccc(Cl)c(C(F)(F)F)c2)Cc2ccccc21` (configuration not stated), the Potency entry is “inactive”. Turning to `O=C(Nc1cccc(OC(F)(F)F)c1)C1Cc2c(-c3ccc4c(c3)OCO4)ccnc2O1` (configuration not stated), the Potency was 39.8 µM (active).

On to `CN(C)/C=N/c1nc2nccc(-c3ccccn3)n2n1`, for which the Potency result is “inactive”. Consider `C=C(C)COc1ccc(-c2nc(N)ncc2-c2ccc(Cl)cc2)c(O)c1`, for which the Potency is 39.8 µM (active). Regarding `CCN1C(=O)c2cccc3c(S(=O)(=O)NCC4CCCO4)ccc1c23` (configuration not stated), the Potency entry is “inactive”. Regarding `COc1ccc(-c2cc(Cl)cc3c(=O)c4ccccc4n(C)c23)cc1F`, the Potency result is “inactive”. The figure for `Nc1ccccc1SC(C[N+](=O)[O-])c1ccccc1` (configuration not stated) is 39.8 µM (active). `Cc1cc(N2CCN(C)CC2)nc2ccc(NC(=O)Nc3ccccc3Br)cc12`: the Potency is 39.8 µM (active). Take `COc1cc(C(=O)NCCCNc2nc3cc(C)c(C)cc3cc2C#N)cc(OC)c1OC`: the Potency result was “inactive”. Take `OCCNc1c2ccccc2nc2ccccc12`: the Potency entry was “inactive”. Take `CN(C)C(=O)c1cccc(-c2cnc3c(NC=O)cc(-c4cccc(C(F)(F)F)c4)cn23)c1`: the Potency is 39.8 µM (active). On to `O=C(O)c1ccc2nc(-c3cc4cc(Cl)ccc4oc3=O)[nH]c2c1`, for which the Potency result is “inactive”. The entry for `N#CC(C#N)=C1C=C2C=C(N3CCOCC3)CCC2CC1` (configuration not stated) is “inactive”. For the compound `COc1cccc(/C=C/c2nc(C#N)c(NC3CCCCC3)o2)c1`, the Potency result was “inactive”. Take `CCOc1ccc(C2C(C#N)=C(N)Oc3cc(O)ccc32)cc1OCC` (configuration not stated): the Potency entry was “inactive”. Regarding `CCOc1ccc(CN(C)C(=O)CCl)cc1`, the Potency is 12.6 µM (active).

Turning to `CCOc1cc(CNCCO)cc(Br)c1OCc1ccc(Cl)cc1Cl`, the Potency was 39.8 µM (active).

As for `C[C@@H]1CN([C@@H](C)CO)S(=O)(=O)c2ccc(Br)cc2O[C@H]1CN(C)C(=O)Nc1ccc(C(F)(F)F)cc1`, the Potency is 35.5 µM (active).

Take `COc1ccc(C(=O)NCCOc2ccccc2Cl)c(OC)c1OC`: the Potency result was “inactive”. Consider `COC(=O)[C@@]1(Cc2ccc(F)cc2)[C@H]2c3cc(C(=O)N4CCCC4)n(CC4CC4)c3C[C@H]2CN1C(=O)c1ccccc1`, for which the Potency was 39.8 µM (active).

On to `COc1ccc(CCNC(=O)CCCn2c(=O)c3ccccc3n(Cc3cccc(Cl)c3)c2=O)cc1OC`, for which the Potency was 39.8 µM (active).

Turning to `CN1CCN(Cc2c(O)ccc3cc(-c4ccccn4)c(=O)oc23)CC1`, the Potency result was “inactive”. With `COc1cc2c(cc1/C=C1/NC(=O)N(CC(=O)Nc3ccccc3)C1=O)OCO2`, the Potency entry is “inactive”. As to `N=c1oc2cc(O)ccc2cc1C(=O)Nc1ccc(Cl)cc1`, the Potency result was “inactive”. As for `COC(=O)c1ccc(N2C(c3cc(OC)cc(OC)c3)=Cc3ccc(-c4ccc(C(N)=O)cc4)cc3C2CC(=O)C2CC2)cc1` (configuration not stated), the Potency result was “inactive”.

Regarding `COc1ccccc1NS(=O)(=O)c1cccc(NC(=O)c2[nH]c(C)c(C(C)=O)c2C)c1`, the Potency result is “inactive”. As to `CC(C)C(=O)Nc1ccc(S(=O)(=O)Nc2nccc(/C=C/c3ccccc3)n2)cc1`, the Potency entry was “inactive”. Consider `C=CC[C@@H](Cc1ccc(F)cc1)C(=O)OC[C@@H]1CCCN1C(=O)[C@H](CC=C)CC(=O)N[C@H](CO)Cc1ccccc1`, for which the Potency was 39.8 µM (active). For `N=C(NOC(=O)c1ccccc1)C(Cc1ccccc1)C(=O)NOC(=O)c1ccccc1` (configuration not stated), the Potency is 39.8 µM (active).

Regarding `CN1C(=S)N(c2cccnc2)C(=O)/C1=C\c1ccc(N(C)C)cc1`, the Potency is 20 µM (active). Take `CSc1nc(Nc2ccc(F)cc2)cc(-c2ccccc2)n1`: the Potency was 22.4 µM (active). For the compound `COc1cccc(-c2ccc3c(N)c(C(=O)Nc4ccccc4C)sc3n2)c1`, the Potency entry is “inactive”.

Regarding `COc1ccc(OC(C)C(=O)Nc2ccc(F)cc2F)cc1` (configuration not stated), the Potency result is “inactive”. Turning to `COc1ccc(N2C(=O)c3cccc4c(N(C)CCO)ccc(c34)C2=O)cc1`, the Potency entry is “inactive”. Turning to `Cc1nn2c(-c3ccccc3)c(-c3ccccc3)nc2nc1O`, the Potency result is “inactive”. Turning to `CC(C)(C)C(=O)Nc1ccc2nc(SCc3ccccc3)sc2c1`, the Potency was 31.6 µM (active). Turning to `COc1ccc(-c2cc3c(=O)n(CC(=O)NCc4ccc(Cl)cc4)ncn3n2)cc1`, the Potency result is “inactive”.

For `COCCOC(=O)c1c(N)n(CCCN2CCOCC2)c2nc3ccccc3nc12`, the Potency result is “inactive”.

Regarding `CCOC(=O)C1=C(C#N)C(C(=O)OCC)c2ncccc21` (configuration not stated), the Potency result was “inactive”. On to `O=C1N/C(=C/c2cccn2-c2ccc(F)cc2)C(=O)N1Cc1ccccc1F`, for which the Potency entry was “inactive”.

Consider `CN(CCC#N)C(=O)COC(=O)c1c2c(nc3ccccc13)/C(=C\c1ccco1)CC2`, for which the Potency result is “inactive”. Consider `Cc1cc(C)n(-c2cc(C(C)(C)C)nc3c(-c4ccccc4)cnn23)n1`, for which the Potency entry is “inactive”. Turning to `O=C1C(Br)=Cc2cccc3cccc1c23`, the Potency entry is “inactive”.

For the compound `O=C(O)c1ccc(CNCc2ccccc2F)cc1`, the Potency entry is “inactive”. For the compound `COC(=O)Cc1c(C)c2cc3c(c(C)c2oc1=O)OCN(CCc1ccccc1F)C3`, the Potency result was “inactive”. Turning to `c1ccc2cc3c(NCCN4CCOCC4)ccnc3cc2c1`, the Potency result was “inactive”. In the case of `c1ccc(-c2cnn3c(-c4ccccc4)c(-c4ccccc4)nc3n2)cc1`, the Potency entry was “inactive”. The figure for `O=C(CSc1cccc2cccnc12)N/N=C/c1cccnc1` is 39.8 µM (active). With `Cc1ccc(NC(=O)C2CCC(C(C)(C)C)CC2)cc1S(=O)(=O)N1CCOCC1` (configuration not stated), the Potency is 31.6 µM (active). The entry for `COc1ccc(C2=CC(c3ccco3)n3ncnc3N2)cc1` (configuration not stated) is “inactive”; for `Cc1cc(C)c(C#N)c(SCc2ccc(F)cc2)n1` it is “inactive”. Regarding `Cc1ccsc1/C=N/N=C/c1sccc1C`, the Potency entry was “inactive”.

With `Cc1ccc(C(=O)Nc2cccc(-c3nc(CNC(=O)c4ccc5ccccc5n4)c(C)o3)c2)s1`, the Potency result is “inactive”. The entry for `CN(C)Cc1c(O)ccc2c3c(c(=O)oc12)CCCCC3` is “inactive”; for `O=C(CN1C(=O)CCC1=O)Nc1nc(-c2ccc3ccccc3c2)cs1` it is “inactive”; for `COc1ccccc1Nc1c2ccccc2nc2ccccc12` it is “inactive”. Consider `COc1ccc(C#Cc2c(C=O)n(C)c3ccccc23)cc1`, for which the Potency entry was “inactive”. On to `Cc1ccc(S(=O)(=O)N(C)CC(=O)NCC(c2ccc(F)cc2)N2CCOCC2)cc1` (configuration not stated), for which the Potency entry was “inactive”. The figure for `FC(F)(F)c1cc(CCN2CCNC[C@@H]2CC2CCCCC2)cc(C(F)(F)F)c1` is 20 µM (active); for `Brc1ccccc1C1CC(c2ccccc2)=Nc2ccccc2N1` (configuration not stated) it is “inactive”; for `COc1ccc2c(CNCCc3cccs3)c(C(=O)O)n(Cc3cccc(F)c3)c2c1` it is 35.5 µM (active). On to `O=C(COc1ccc2ccc(=O)oc2c1)OCc1ccccc1`, for which the Potency result was “inactive”. On to `COc1ccccc1C1C2=C(CCCC2=O)N(CC(=O)O)C2=C1C(=O)CCC2`, for which the Potency result is “inactive”. The entry for `Cn1c(-c2c(N)n(C3CCCC3)c3nc4ccccc4nc23)nc2ccccc21` is “inactive”.

`Nc1ccc2nc(-c3ccccc3)c(-c3ccccc3)nc2c1`: the Potency result is “inactive”.

As to `CC[C@@H]1C(c2ccccc2)=NN(c2ccc(Br)cc2)[C@H]1C(=O)N1CCOC1=O`, the Potency entry was “inactive”. Regarding `CCCSC(=S)c1c(C)nn(-c2ccccc2)c1O`, the Potency is 22.4 µM (active). For the compound `COc1ccc(-c2sc3cc4c(cc3c2C#CC2(N)CCCCC2)OCO4)cc1`, the Potency was 39.8 µM (active). The entry for `Cc1ccc2nc(N3CCN(C=O)CC3)nc(-c3ccccc3)c2c1` is “inactive”. Take `COC(=O)Cc1c(C(=O)OC)nnn1-c1cccc(C(F)(F)F)c1`: the Potency entry is “inactive”. The figure for `CCOc1ccc(CNCc2c(C(=O)O)n(Cc3ccc(C)cc3)c3cc(C)ccc23)cc1` is 25.1 µM (active); for `C/C(CC(=O)Nc1cccc(C(F)(F)F)c1)=N\NC(=O)c1ccncc1` it is “inactive”; for `c1cn2c(NC3CCCC3)c(-c3ccc(N4CCOCC4)cc3)nc2cn1` it is “inactive”.

`Cc1cccn2c(=O)c3cc(C(=O)NC(C)c4ccccc4)c(=N)n(CCOCCO)c3nc12` (configuration not stated): the Potency result was “inactive”. As for `COc1cccc(-c2sc3ccccc3c2-c2ccc(OCCN(C)C)cc2)c1`, the Potency was 28.2 µM (active).

As for `Cc1ccccc1NC(=O)CN1C(=O)S/C(=C\c2ccc(-c3cc(C(=O)O)ccc3C)o2)C1=O`, the Potency result was “inactive”. For `O=S(=O)(Nc1ccc(C(O)(C(F)(F)F)C(F)(F)F)cc1)c1ccc(Cl)c2nonc12`, the Potency is 22.4 µM (active). `CCCCN1CCc2c1nc1ccc(Br)cc1c2N`: the Potency is 31.6 µM (active).

As to `CC(=O)c1ccc(OCC(=O)OC(C)C(=O)NC2CCCCC2)cc1` (configuration not stated), the Potency entry was “inactive”. The entry for `O=C(Cc1ccccc1)Nc1ncccc1Cl` is “inactive”; for `COc1ccc(CCNC(=O)CSc2cn(CCNC(=O)c3cccc(C(F)(F)F)c3)c3ccccc23)cc1OC` it is 22.4 µM (active); for `COCCCn1/c(=N/C(C)=O)c(C#N)cc2c(=O)n3cccc(C)c3nc21` it is “inactive”.

Turning to `COc1ccc(C(=O)O/N=C(\N)Cc2ccc(Cl)c(Cl)c2)cc1OC`, the Potency was 28.2 µM (active). As to `CC(N=C(S)N1CCOCC1)c1ccccc1` (configuration not stated), the Potency result is “inactive”.

`COC(C(=O)N/N=C(\C)CC(=O)Nc1ccc(N(C)C)cc1)c1ccccc1` (configuration not stated): the Potency is 31.6 µM (active). The entry for `CCc1ccc(S(=O)(=O)N2CCN(Cc3ccco3)CC2)cc1` is “inactive”; for `Cn1c(SCc2cc(O)nc(C(C)(C)C)n2)nnc1C(F)(F)F` it is “inactive”; for `CN(Cc1ccccc1)S(=O)(=O)c1ccc(N2CCOCC2)nc1` it is “inactive”. The entry for `O=C(c1ccccc1)N1N=C(c2ccccc2)CC1(O)C(F)(F)F` (configuration not stated) is “inactive”; for `Oc1ccc(NCc2ccc(OCc3ccccc3Cl)cc2)cc1` it is 22.4 µM (active); for `CN(Cc1ccccc1)S(=O)(=O)c1ccc(OCC(=O)N2CCC(C(N)=O)CC2)cc1` it is “inactive”. In the case of `COc1ccc(-c2onc3ccc(C(C)=O)cc23)cc1`, the Potency entry was “inactive”.
